Compound activity from PubChem BioAssay.
Only some compounds are listed: those with a hit (about 3.7% of all), similar ones and a draw of the others.
Nrf2 inh: Nrf2 pathway inhibition | A549 ARE-Fluc reporter, luciferase luminescence, 18-24 h | Potency, µM (titrated, usually from 46 µM), for the others: top-dose activity change, negative = inhibition, hits mostly inhibitors | actives 2.1% (n = 360,000) | AID 504444; further: on the % scale 0 is the no-effect control and ±100 the full control effect; nearly all actives have a fitted effect of over 60% in size
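Nrf2 function is reported as luminescence of an ARE-controlled luciferase in A549 cells. Compounds were tested at several concentrations, and a CellTiter-Fluor read on the same wells flagged cytotoxicity.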
Nrf2 activator: activators of Nrf2 (ARE) signaling; actives 0.31% (n = 410,000); AID 624171; AREc32 ARE-luciferase reporter (MCF7-derived line), luminescence, 24 h; Potency, µM (top dose mostly 46.1 µM), for inactives: top-dose activation, hits mostly activators; further: % of control where 0% means no effect; nearly all actives have a fitted effect of over 65% in size
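ARE activation measured as luciferase luminescence (Steady-Glo, 30 min RT) in AREc32_Fluc cells after 24 hr compound exposure at 37 deg C, 5% CO2; cells seeded overnight at 1000/well in OPTI-MEM, 5% FBS.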
A549 tox: counter-screen for Nrf2 inhibitors: cytotoxicity in A549 cells. Potency, µM (series often up to 46 µM), for the others: at the top dose activity change, negative = cytotoxicity, actives largely listed as inhibitors. A549 ARE-Fluc cells, CellTiter-Fluor viability, 18-24 h. actives 0.16% (n = 390,000); further: on the % scale 0 is the no-effect control and ±100 the full control effect
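A549 ARE_Fluc cells in 5% FBS OPTI-MEM were exposed to compounds in concentration-response for 18-24 h at 37 deg C. Viability was read by CellTiter-Fluor fluorescence (Ex 405/Em 525) after 30 min, before the luciferase read.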
ELG1 repair inh: ELG1-dependent DNA repair inhibition | HEK293T ELG1-luciferase reporter, luminescence, 16 h; DNA damage induced by 5-fluorouridine | Potency, µM (highest dose often 46.1 µM), for the others: top-dose activity change, negative = inhibition, most hits filed as inhibitors | actives 2.3% (n = 330,000); further: on the % scale 0 is the no-effect control and ±100 the full control effect; nearly all actives have a fitted effect of over 55% in size
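5-Fluorouridine DNA damage + compound/DMSO, 2,000 cells/well, 16 h, 37 °C/5% CO2. ONE-Glo, 30 min RT, luminescence. Readout = decrease in reporter signal.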
* marks the source's active call; other numbers are inactive results; ! = not active in a repeat. The call rests on the fitted dose curve; in most records, active means well fitted curve in the direction sought with a large enough effect; inconclusive means small, poorly fitted or top-dose-only effect, or another doubt; inactive means no such curve, though single readings can be large; an effect the other way counts as inactive or inconclusive. Potency means the concentration at half of the fitted maximal effect.

What do the screens show for `CCC(C)Sc1ccc(-c2nc3cnccn3c2NC2CCCCC2)cc1` (stereo not drawn)?
Nrf2 inh: 23µM*; Nrf2 activator: -1%; A549 tox: -29%; ELG1 repair inh: inconclusive

What do the screens show for `CCOC(=O)CSc1nc2cc(S(=O)(=O)Nc3ccccc3OC)ccc2o1`?
Nrf2 inh: 9%; Nrf2 activator: -1%; A549 tox: -5%; ELG1 repair inh: -1%

How did COc1ccc(Cl)cc1-c1nc(-c2ccncc2)no1 do in these assays?
Nrf2 inh: inconclusive; Nrf2 activator: 6.3µM*; A549 tox: 0%; ELG1 repair inh: inconclusive

What do the screens show for `CCOC(=O)N1CCN(C(=O)CS(=O)(=O)c2cn(Cc3ccccc3C)c3ccccc23)CC1`?
Nrf2 inh: -20%; Nrf2 activator: -1%; A549 tox: -5%; ELG1 repair inh: 9.2µM*

What do the screens show for `CN(C)S(=O)(=O)c1cccc(C(=O)Nc2cc(S(=O)(=O)N3CCOCC3)ccc2N2CCCC2)c1`?
Nrf2 inh: -19%; Nrf2 activator: 0%; A549 tox: -10%

How did O=C(CN(Cc1ccco1)C(=O)c1cc(=O)[nH]c2ccccc12)Nc1ccccc1Br do in these assays?
Nrf2 inh: inconclusive; Nrf2 activator: -1%; A549 tox: -9%; ELG1 repair inh: 21µM*

How did CN(Cc1ccccc1)S(=O)(=O)c1ccc(NC(=S)NC(=O)C2CCCC2)cc1 do in these assays?
Nrf2 activator: 0%; A549 tox: -15%; ELG1 repair inh: 16µM*

What do the screens show for `COc1cccc(C2c3c(oc4cc(C)cc(C)c4c3=O)C(=O)N2CCc2ccc(OC)c(OC)c2)c1` (stereo not drawn)?
Nrf2 inh: 25%; Nrf2 activator: 1%; A549 tox: -2%

What do the screens show for `CCNc1nc(Nc2ccc(C)c(Cl)c2)c2cnn(C)c2n1`?
Nrf2 inh: inconclusive; Nrf2 activator: 3%; A549 tox: 0%; ELG1 repair inh: 9.2µM*

Results for Cc1cccc(N2CCN(C(=O)C3COc4ccccc4O3)CC2)c1C (stereo not drawn) ?
Nrf2 inh: -14%; Nrf2 activator: 3%; A549 tox: -2%; ELG1 repair inh: inconclusive

Results for CCOc1ccc(NS(=O)(=O)c2csc(C(N)=O)c2)cc1 ?
Nrf2 inh: -18%; Nrf2 activator: -1%; A549 tox: -2%; ELG1 repair inh: inconclusive

How did CN(C)S(=O)(=O)Oc1ccsc1C(=O)Nc1ccc(Br)cc1 do in these assays?
Nrf2 inh: 21µM*; Nrf2 activator: 11%; A549 tox: inconclusive; ELG1 repair inh: inconclusive

What do the screens show for `Cc1ccc(C(=O)/C=C/C(=O)O)cc1`?
Nrf2 inh: 4%; Nrf2 activator: 22µM*; A549 tox: 12%; ELG1 repair inh: 1%

Results for O=C(Nc1nc2c(F)cccc2s1)c1ccco1 ?
Nrf2 inh: inconclusive; Nrf2 activator: 7.1µM*; A549 tox: 1%; ELG1 repair inh: inconclusive

What do the screens show for `COc1cc(-c2nc(-c3ccc4c(c3)[nH]c(=O)n4C)no2)cc(OC)c1OC`?
Nrf2 activator: 0%; A549 tox: 0%

Results for COc1ccc2cc3cc(C(=O)NC(C)C)oc3nc2c1 ?
Nrf2 inh: -14%; Nrf2 activator: 0%; A549 tox: -3%; ELG1 repair inh: inconclusive

What do the screens show for `CCOC(=O)N1CCN(c2ccc(S(=O)(=O)N(Cc3ccccc3)Cc3ccccc3)cn2)CC1`?
Nrf2 inh: 16µM*; Nrf2 activator: 2%; A549 tox: -16%; ELG1 repair inh: inconclusive

Results for Cc1cccnc1NC(=O)c1ccc([N+](=O)[O-])o1 ?
Nrf2 inh: inconclusive; Nrf2 activator: 22µM*; A549 tox: -8%; ELG1 repair inh: 9%

What do the screens show for `c1ccc(CNCc2nnc(-c3cc4ccccc4[nH]3)s2)cc1`?
Nrf2 inh: inconclusive; A549 tox: -2%

What do the screens show for `COc1ccc(CNC(=O)C2(C)Cc3c(-c4cccc(NC(C)=O)c4)ccnc3O2)cc1OC` (stereo not drawn)?
Nrf2 activator: 4%

What do the screens show for `COc1ccc(-c2nc(NC(=O)C3CC(=O)N(c4ccc5c(c4)OCCO5)C3)sc2C)cc1` (stereo not drawn)?
Nrf2 inh: 15µM*; Nrf2 activator: 0%; A549 tox: inconclusive; ELG1 repair inh: -7%

What do the screens show for `CCN(CC)c1ccc(N=C2C(=O)Nc3ccccc32)cc1`?
Nrf2 inh: -3%; Nrf2 activator: -1%; A549 tox: -13%; ELG1 repair inh: 16µM*

Results for CCCc1ccc(OCc2ccc(C(=O)Nc3ccccc3C(=O)OC)o2)cc1 ?
Nrf2 inh: inconclusive; Nrf2 activator: 4%; A549 tox: -16%

How did CCOC(=O)c1ccc(N2C(=O)c3[nH]nc(-c4ccc(OCC)cc4)c3C2c2cccs2)cc1 (stereo not drawn) do in these assays?
Nrf2 inh: 18µM*; Nrf2 activator: 5%; A549 tox: -21%

How did Cc1cc(C)cc(NC(=O)CSc2nnc(COc3ccccc3Cl)o2)c1 do in these assays?
Nrf2 inh: inconclusive; Nrf2 activator: -1%; A549 tox: -1%

How did CC(=O)c1ccc(OCc2cc(C(=O)N3CCC(c4ccncc4)CC3)no2)cc1 do in these assays?
Nrf2 inh: 0%; Nrf2 activator: 8%; A549 tox: 1%; ELG1 repair inh: 0%

What do the screens show for `Cc1ccc(Cl)cc1N1CCN(C(=O)c2cnn(C(C)(C)C)c2C2CCN(C(=O)OC(C)(C)C)CC2)CC1`?
Nrf2 inh: inconclusive; Nrf2 activator: 0%; A549 tox: -9%

What do the screens show for `CCOc1ccc(/C=N/NC(=S)Nc2c(C)cccc2C)cc1`?
Nrf2 inh: inconclusive; Nrf2 activator: 1%; A549 tox: inconclusive; ELG1 repair inh: 18µM*

How did CC[C@H](CO)Nc1nc(Nc2cccc(Cl)c2)c2ncn(C(C)C)c2n1 do in these assays?
Nrf2 inh: inconclusive; Nrf2 activator: -6%; A549 tox: inconclusive; ELG1 repair inh: 7.3µM*

How did COc1ccc(CCn2c(SCC(=O)Nc3cc(C)on3)nc3ccsc3c2=O)cc1OC do in these assays?
Nrf2 inh: inconclusive; Nrf2 activator: 0%; A549 tox: inconclusive; ELG1 repair inh: 10µM*

What do the screens show for `Cc1ccc(C)c(N2CCN(C(=O)C3CCN(S(=O)(=O)c4c(C)noc4C)CC3)CC2)c1`?
Nrf2 inh: inconclusive; Nrf2 activator: 2%; A549 tox: 1%; ELG1 repair inh: 12µM*

Results for Cc1ccc(NC(=O)CCC(=O)N/N=C/c2ccc(O)cc2O)cc1 ?
Nrf2 inh: inconclusive; Nrf2 activator: -2%; A549 tox: 1%; ELG1 repair inh: 18µM*

Results for CC(NC(=O)Cn1c(-c2cccs2)cc2cc(F)ccc21)c1ccccc1 (stereo not drawn) ?
Nrf2 inh: 5%; Nrf2 activator: 1%; A549 tox: -1%

Results for O=C1Cn2nnc(-c3ccccc3)c2C2c3ccccc3CCN12 (stereo not drawn) ?
Nrf2 activator: -1%
